# Activity calls are given as the source filed them. Unless noted, the rule behind the calls is not given here.
# Assays:
# [1] = anti-His antibody binders, primary screen, artefact control for SMM control protein annotation, biochemical, small-molecule microarray, 635 nm fluorescence (AID 1128); conditions: anti-His Alexa647 antibody binding, higher = more signal;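 note: score merges feature fluorescence with signal-to-noise for each printed compound spot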
# [2] = test system: Human papillomavirus type 1a E7 protein (residues 1-88); experiment: HPV1a E7 small-molecule binders, primary screen, biochemical, small-molecule microarray, residues 1-88, 635 nm (AID 1129); conditions: small-molecule microarray binding, fluorescence 635 nm; higher = more signal
# [3] = target: Focal adhesion kinase 1 (Homo sapiens) (UniProt Q05397); experiment: small-molecule microarray binders of FAK, primary screen, biochemical, 635/667 nm fluorescence, BSA, DTT (AID 1130); conditions: PTK2 binding, 635 nm fluorescence, higher = more signal;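 note: composite of spot emission at 667 nm and signal to noise over triplicate slides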
# Sequence of Focal adhesion kinase 1 (Homo sapiens) (Q05397 whole entry, looked up): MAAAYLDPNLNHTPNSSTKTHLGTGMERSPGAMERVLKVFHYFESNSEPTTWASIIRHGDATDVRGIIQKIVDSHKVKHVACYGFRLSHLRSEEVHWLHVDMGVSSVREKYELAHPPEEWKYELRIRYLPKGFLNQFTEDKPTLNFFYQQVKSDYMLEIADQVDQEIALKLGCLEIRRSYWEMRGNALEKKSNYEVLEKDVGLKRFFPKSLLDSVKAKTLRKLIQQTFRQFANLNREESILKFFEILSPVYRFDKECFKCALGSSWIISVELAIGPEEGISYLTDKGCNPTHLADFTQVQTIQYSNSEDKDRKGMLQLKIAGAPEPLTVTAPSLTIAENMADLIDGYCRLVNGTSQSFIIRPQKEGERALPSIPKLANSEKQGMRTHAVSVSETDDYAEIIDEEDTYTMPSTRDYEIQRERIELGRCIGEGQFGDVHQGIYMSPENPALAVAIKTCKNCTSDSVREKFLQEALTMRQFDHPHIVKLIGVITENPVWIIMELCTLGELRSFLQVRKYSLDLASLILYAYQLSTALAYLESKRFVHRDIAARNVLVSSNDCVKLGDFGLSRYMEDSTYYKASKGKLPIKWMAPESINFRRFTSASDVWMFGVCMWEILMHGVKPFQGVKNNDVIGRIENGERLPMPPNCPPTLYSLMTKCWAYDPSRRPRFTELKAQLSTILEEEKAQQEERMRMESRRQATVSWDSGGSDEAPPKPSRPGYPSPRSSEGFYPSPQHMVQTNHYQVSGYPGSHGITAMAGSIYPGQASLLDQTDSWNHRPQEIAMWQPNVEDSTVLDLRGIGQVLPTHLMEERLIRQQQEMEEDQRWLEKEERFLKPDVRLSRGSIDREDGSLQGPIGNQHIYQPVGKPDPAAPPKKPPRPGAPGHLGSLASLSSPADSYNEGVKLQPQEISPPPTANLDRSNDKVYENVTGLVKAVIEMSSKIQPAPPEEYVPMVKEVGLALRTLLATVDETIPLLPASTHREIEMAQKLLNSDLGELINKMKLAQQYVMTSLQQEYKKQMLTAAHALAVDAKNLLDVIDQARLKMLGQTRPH
# [4] = test system: Fibrinogen (Alexa647-labelled); experiment: fibrinogen binders on compound microarrays, profiling panel, artefact control for SMM control-protein annotation, biochemical, small-molecule microarray, 635/667 nm fluorescence (AID 1131); conditions: fibrinogen-A647 binding fluorescence, higher = more signal;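 note: z-score merges 667 nm fluorescence with per-spot signal-to-noise over triplicate slides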
# [5] = target: Follistatin (Homo sapiens) (UniProt P19883); experiment: follistatin binders on small-molecule microarrays, primary screen, biochemical, small-molecule microarray, 635/667 nm fluorescence (AID 1132); conditions: FST binding, 635 nm fluorescence, higher = more signal
# Sequence of Follistatin (Homo sapiens) (P19883 whole entry, looked up): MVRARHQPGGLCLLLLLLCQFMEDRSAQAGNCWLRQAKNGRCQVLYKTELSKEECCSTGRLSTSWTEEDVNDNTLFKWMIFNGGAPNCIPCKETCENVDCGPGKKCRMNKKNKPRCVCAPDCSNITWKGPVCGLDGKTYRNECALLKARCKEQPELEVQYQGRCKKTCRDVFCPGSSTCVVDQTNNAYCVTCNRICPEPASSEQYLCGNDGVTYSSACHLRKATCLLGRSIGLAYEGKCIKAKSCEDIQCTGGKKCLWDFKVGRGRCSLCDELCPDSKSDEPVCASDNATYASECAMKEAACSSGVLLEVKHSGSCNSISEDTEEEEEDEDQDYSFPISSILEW
# [6] = target: Fibroblast growth factor 2 (Homo sapiens) (UniProt P09038); experiment: FGF2 binders on small-molecule microarrays, primary screen, biochemical, small-molecule microarray, 635/667 nm fluorescence (AID 1133); conditions: small-molecule microarray binding, FGF2, fluorescence 635/667; higher = more signal
# Sequence of Fibroblast growth factor 2 (Homo sapiens) (P09038 whole entry, looked up): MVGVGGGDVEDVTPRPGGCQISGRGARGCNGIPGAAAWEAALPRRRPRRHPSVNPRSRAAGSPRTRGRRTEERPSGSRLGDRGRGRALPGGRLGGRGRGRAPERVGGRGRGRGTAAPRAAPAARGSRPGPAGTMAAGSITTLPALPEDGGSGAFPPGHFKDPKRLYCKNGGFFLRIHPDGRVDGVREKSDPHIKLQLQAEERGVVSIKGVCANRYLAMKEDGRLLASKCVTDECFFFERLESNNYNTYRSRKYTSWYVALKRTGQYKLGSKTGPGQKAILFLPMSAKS
# [7] = mitochondrial membrane potential change in A549 cells, profiling panel, cell-based, JC-1 fluorescence, basal, 24 h, 100 nL (AID 1138); conditions: higher = more signal;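 note: A549 lung adenocarcinoma cells under basal conditions with no added stimulus; test concentration not given here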
# Lefty1 = Lefty1 binders on small-molecule microarrays, primary screen, biochemical, small-molecule microarray, 635/667 nm fluorescence (AID 1139); conditions: small-molecule microarray binding, fluorescence 635/667; higher = more signal
# [8] = test system: wheat germ agglutinin (Triticum aestivum), Alexa647-labelled; experiment: wheat germ agglutinin binders on compound microarrays, profiling panel, artefact control for SMM control-protein annotation, biochemical, small-molecule microarray, 635/667 nm fluorescence (AID 1140); conditions: WGA-A647 binding, 635 nm fluorescence, higher = more signal;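 note: score merges 667 nm feature emission with signal to noise over triplicate slides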
# [9] = target: Luciferin 4-monooxygenase (Photinus pyralis) (UniProt P08659); experiment: firefly luciferase enzyme inhibitors, primary screen, biochemical, luminescence, purified enzyme, 2006 set (AID 1141); conditions: SteadyGlo luminescence, 30 min, higher = more signal, called active from +8 up or from −8 down;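 note: cell-free assay with purified firefly luciferase at 100 ng per well in PBS; test concentration not given here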
# Sequence of Luciferin 4-monooxygenase (Photinus pyralis) (P08659 whole entry, looked up): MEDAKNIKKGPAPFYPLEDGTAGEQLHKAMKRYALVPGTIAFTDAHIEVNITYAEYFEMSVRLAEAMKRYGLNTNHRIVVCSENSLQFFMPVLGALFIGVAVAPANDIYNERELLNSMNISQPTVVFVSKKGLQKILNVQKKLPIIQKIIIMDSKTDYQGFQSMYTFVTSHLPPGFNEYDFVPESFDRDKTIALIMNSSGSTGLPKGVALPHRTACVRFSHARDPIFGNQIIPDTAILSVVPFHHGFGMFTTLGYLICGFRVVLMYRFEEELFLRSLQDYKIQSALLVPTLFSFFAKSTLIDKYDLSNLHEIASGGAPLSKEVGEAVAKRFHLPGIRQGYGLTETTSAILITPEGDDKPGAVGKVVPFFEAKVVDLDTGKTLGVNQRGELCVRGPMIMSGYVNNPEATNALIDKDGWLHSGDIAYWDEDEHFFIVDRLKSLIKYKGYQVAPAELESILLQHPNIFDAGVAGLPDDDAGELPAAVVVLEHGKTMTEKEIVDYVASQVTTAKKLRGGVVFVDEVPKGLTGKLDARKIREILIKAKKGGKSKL
# [10] = test system: Wnt5a (protein binding on small-molecule microarray); experiment: Wnt5a binders on small-molecule microarray, primary screen, biophysical, 635/667 nm fluorescence (AID 1142); conditions: 635 nm fluorescence, higher = more signal;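 note: fluorescence read at 667 nm with signal to noise per printed feature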
# [11] = cell viability in Huh7 cells, primary screen, cytotoxicity control for HCV replication inhibitor project, CellTiter-Glo luminescence, basal, 48 h (AID 1143); conditions: Huh7 HCV replicon, higher = more signal, called active from +8 up or from −8 down;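 note: Huh7 hepatoma cells carrying a hepatitis C replication reporter with no stimulus; test concentration not given here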
# [12] = P. aeruginosa biofilm formation inhibitors, primary screen, PAO1 strain, BacTiter-Glo luminescence, LB-PBS (AID 1144); conditions: 12 h, higher = more signal
# [13] = CREB reporter modulators without forskolin, primary screen, cell-based, PC12, CRE-LacZ reporter, unstimulated (AID 1145); conditions: no forskolin, luminescence, 4.5 h, higher = more signal, called active from +8 up or from −8 down
# [14] = CREB reporter modulators under forskolin, primary screen, cell-based, PC12, CRE-LacZ reporter, forskolin-stimulated (AID 1146); conditions: luminescence, 4.5 h, higher = more signal, called active from +8 up or from −8 down;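 note: PC12 cells with 6xCRE LacZ reporter stimulated by forskolin 10 µM; beta-galactosidase reporter signal reflecting CREB driven transcription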
# [15] = target: Streptavidin (Streptomyces avidinii) (UniProt P22629); experiment: streptavidin binders on small-molecule microarray, primary screen, artefact control for SMM compound annotation, biophysical, 635/667 nm fluorescence (AID 1147); conditions: streptavidin binding, higher = more signal;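 note: signal reflects streptavidin binding to arrayed compounds as a control protein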
# Sequence of Streptavidin (Streptomyces avidinii) (P22629 whole entry, looked up): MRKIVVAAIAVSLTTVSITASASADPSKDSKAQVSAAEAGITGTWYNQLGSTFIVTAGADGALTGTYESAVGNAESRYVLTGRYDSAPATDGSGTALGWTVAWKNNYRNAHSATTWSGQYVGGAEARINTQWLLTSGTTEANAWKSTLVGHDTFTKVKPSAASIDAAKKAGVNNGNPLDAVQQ
# [16] = small-molecule binders of probe aInhba, primary screen, biochemical, small-molecule microarray, 635/667 nm fluorescence (AID 1148); conditions: higher = more signal;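 note: score merges 667nm spot fluorescence with signal-to-noise for antibody binding to printed compounds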
# Torsin-1A (Homo sapiens) [17] = target: Torsin-1A (Homo sapiens) (UniProt O14656); experiment: torsin A binders from cell lysate, primary screen, small-molecule microarray, wild-type, 635/667 nm (AID 1149); conditions: COS7 hTOR1A-WT lysate, 635 nm fluorescence, higher = more signal
# Sequence of Torsin-1A (Homo sapiens) (O14656 whole entry, looked up): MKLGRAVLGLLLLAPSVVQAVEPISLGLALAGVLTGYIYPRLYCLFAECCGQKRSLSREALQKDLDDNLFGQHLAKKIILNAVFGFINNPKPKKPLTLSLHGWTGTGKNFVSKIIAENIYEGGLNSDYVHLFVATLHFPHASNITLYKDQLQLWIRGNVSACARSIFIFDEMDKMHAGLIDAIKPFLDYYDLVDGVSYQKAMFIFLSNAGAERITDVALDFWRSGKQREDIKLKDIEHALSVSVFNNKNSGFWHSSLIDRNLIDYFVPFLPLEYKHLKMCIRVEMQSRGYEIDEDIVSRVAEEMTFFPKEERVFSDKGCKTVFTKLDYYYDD
# Torsin-1A (Homo sapiens) [18] = target: Torsin-1A (Homo sapiens) (UniProt O14656); experiment: small-molecule binders of mutant TOR1A in lysate, primary screen, cell lysate, small-molecule microarray, COS7 lysate, 635/667 nm fluorescence (AID 1150); conditions: COS7 hTOR1A mutant lysate, 635 nm fluorescence, higher = more signal;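 note: score pools 667 nm emission and signal to noise measuring lysate protein binding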
# [19] = test system: Sonic hedgehog protein (Shh); experiment: small-molecule binders of Shh protein, primary screen, biochemical, small-molecule microarray, 635/667 nm fluorescence (AID 1151); conditions: small-molecule microarray binding, 635 nm fluorescence; higher = more signal;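 note: Shh protein binding to compounds spotted on small-molecule microarray slides; score combines spot fluorescence intensity with signal-to-noise across triplicate slides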
Compound,composite z-score [1],composite z-score [2],composite z-score [3],composite z-score [4],composite z-score [5],composite z-score [6],z-score [7],composite z-score (Lefty1),composite z-score [8],z-score [9],composite z-score [10],z-score [11],z-score [12],z-score [13],z-score [14],composite z-score [15],composite z-score [16],composite z-score (Torsin-1A (Homo sapiens) [17]),composite z-score (Torsin-1A (Homo sapiens) [18]),composite z-score [19]
C=CC[C@@]1(C(N)=O)N=C(c2ccc(OCCCO)cc2)O[C@@H]1c1ccccc1N=[N+]=[N-],1.91,1.24,0.231,0.183,1.34,1.14,0.755,1.04,1.13,-5.82 (inactive),0.373,-0.656 (inactive),-0.0376 (inactive),0.614 (inactive),-1.89 (inactive),0.496,0.195,1.02,0.705,0.821
C/C=C/[C@H](CCn1cc([C@H](O)c2ccccc2)nn1)[Si](C)(C)c1ccc(OC)cc1,0.382,-0.559,-0.3,-1.17,-0.735,-0.997,0.45,-0.781,-0.777,0.173 (inactive),-0.582,-1 (inactive),0.303 (inactive),-0.272 (inactive),0.0712 (inactive),-0.832,-0.263,0.0596,-0.57,-0.478
CN(C)CCCCNC(=O)[C@@H]1C[C@@H]2C(=O)N[C@@H](CCCCN)C(=O)N2[C@@H]1c1cccc(OCCO)c1,0.117,-0.229,-0.815,-0.581,-0.029,0.554,-0.872,-0.382,-0.13,0.654 (inactive),-0.157,0.0925 (inactive),-0.703 (inactive),-0.805 (inactive),-0.325 (inactive),-0.521,0.245,-1.37,-2.02,0.985
C=CC[C@@]1(C(=O)OC)N=C(c2ccc(OCCCO)cc2)O[C@@H]1c1ccccc1CN=[N+]=[N-],0.78,0.996,0.242,0.0758,1.05,0.0452,0.00108,0.543,-0.0321,0.668 (inactive),0.0122,-4.22 (inactive),-0.88 (inactive),-1.03 (inactive),-1.5 (inactive),-0.233,-0.212,0.0478,-0.249,0.838
O=C(CS)NCCCCCNC(=O)[C@H]1C[C@H]2C(=O)N[C@@H](Cc3ccccc3)C(=O)N2[C@H]1c1cccc(OCCO)c1,2.51,1.16,0.181,0.748,1.37,1.77,1.17,1.45,0.788,-2.3 (inactive),0.306,-0.178 (inactive),-0.388 (inactive),0.696 (inactive),-0.0595 (inactive),-0.304,0.0439,0.88,0.822,1.83

# From PubChem BioAssay
